# From PubChem BioAssay AID932 (The Scripps Research Institute Molecular Screening Center, 2007)
# Out of some 200,000 compounds screened, about 5,100 (2.5%) were called active. The sample holds actives, similar compounds and a random draw of the others, so the mix is not that of the screen. A number with no mark means an inactive call.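 Rule for the calls: active = activation above the screen-wide mean activation plus 3 SD (cut at about 130% in these data); inactive = the rest.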
# Assay: STAT1 signaling activators, primary screen, cell-based, HTS, luciferase reporter (AID 932);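 note: raw ratio to IFN-gamma control signal so 100% means no change and 0% no light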
# Conditions: NIH 3T3 STAT1-luciferase reporter, IFN-gamma, luminescence; at 5.5 µM; active compounds read high; 100% = IFN-gamma alone, no compound
row,SMILES,activation (% of control)
1,CCc1cc2c(=O)c(-c3ccc(F)cc3)c(C(F)(F)F)oc2cc1OCC(=O)O,97.7%
2,C=CCn1c(SCC(N)=O)nnc1-c1cc2c(s1)CCC(CC)C2 (centres undefined),121%
3,COc1ccc(S(=O)(=O)NCC2CCCN(C(=O)c3occc3C)C2)cc1 (centres undefined),96.8%
4,CCOC(=O)N/N=C/c1cccnc1,102%
5,O=C(OCc1ccc([N+](=O)[O-])cc1)c1ccccn1,95.9%
6,Cc1ccccc1NC(=O)NC1(C(=O)N2CCCC2)CCCCC1,99%
7,CC(=O)Nc1ccc(NC(=S)NC(=O)/C=C/c2ccccc2)cc1,87.3%
8,CCOC(=O)/C(C#N)=C/c1ccc(N2CCN(Cc3ccccc3)CC2)cc1,107%
9,O=C(Nc1ccc(Cl)cc1)C1c2cccc[n+]2CC(=O)N1Cc1ccc2c(c1)OCO2 (centres undefined),101%
10,O=C(COC(=O)c1ccccn1)Nc1cccc2ccccc12,103%
11,OC(c1nnc(-c2ccccc2)o1)c1cccs1 (centres undefined),117%
12,c1ccc(-c2[nH]ncc2-c2nc3ccccc3[nH]2)cc1,89.6%
13,COc1ccc(-c2ccc(CCC(=O)O)n2-c2ccc(O)cc2)cc1,101%
14,O=C(Nc1ccn(Cc2ccc(F)cc2)n1)c1ccncc1,94.9%
15,Clc1cccc(CN2COc3c(cc(Cl)c4cccnc34)C2)c1,94.3%
16,CSCC(NS(=O)(=O)c1ccc(C)cc1)C(=O)O (centres undefined),105%
17,Cc1ccc(-c2csc(NC(=O)c3cccs3)n2)cc1,123%
18,O=C(c1cc(-c2cccs2)on1)N1CCCCC1,162% (active)
19,Cc1c(Br)ccc(NC(=O)COc2ccccc2C(N)=O)c1C,97.9%
20,CO/N=C(\N)c1ccc([N+](=O)[O-])cc1,97.7%
21,O=C(Nc1nc2ccc(S(=O)(=O)N3CCCC3)cc2s1)C1CCCO1 (centres undefined),95.5%
22,NC(=O)Cc1ccc2sc(-c3ccccc3)nc2c1,180% (active)

row,SMILES,activation (% of control)
1,COc1ccc(CCNC(=O)c2ccc(CS(=O)(=O)c3ccc(Br)cc3)o2)cc1OC,84.6%
2,CN(Cc1cccc2ncccc12)C(=O)CC1C(=O)NCCN1Cc1ccc(F)cc1 (centres undefined),98.1%
3,CN(C)S(=O)(=O)c1ccc(N2CCCC2=O)c([N+](=O)[O-])c1,108%
4,Cc1ccc(-c2cc(C(=O)N/N=C/C=C/c3ccco3)c3ccccc3n2)cc1C,78.9%
5,COC(=O)C1=C(N)Oc2c(oc(CO)cc2=O)C1c1c(F)cccc1Cl (centres undefined),95.5%
6,CN(C)S(=O)(=O)Oc1ccccc1C(=O)Nc1ccccc1Cl,91.9%
7,Cc1cccc(N(CC(=O)Nc2ccc(-c3nc4ccc(C)cc4s3)cc2)S(C)(=O)=O)c1,142% (active)
8,O=C(Nc1cccc(C(F)(F)F)c1)c1ccc(N2CCNCC2)c([N+](=O)[O-])c1,90.2%
9,O=C(Nc1ccc(Cl)cn1)c1ccc2c(c1)OCCO2,74.1%
10,Fc1ccc2nc(Nc3nc4c(s3)CCCC4)sc2c1,162% (active)
11,Cc1ccc(S(=O)(=O)N2CCC(C(=O)NCC3CCCO3)CC2)cc1 (centres undefined),99.9%
12,Brc1ccc(-c2nnc(-c3ccccc3)o2)o1,138% (active)
13,CCCC(=O)Nc1nc2ccc(NC(=O)c3c(F)c(F)c(OC)c(F)c3F)cc2s1,102%
14,O=C1/C(=C\c2ccccc2Cl)SC(=S)N1CCC(=O)N1CCCc2ccccc21,98.2%
15,COc1ccc(-c2nn(-c3ccccc3)cc2/C=C\C(=O)N2CCOCC2)cc1[N+](=O)[O-],102%
16,COc1ccc(NC(=O)Nc2ccc3nsnc3c2)cc1,146% (active)
17,Cc1ccccc1OCCC(=O)OCC(=O)NC(C)c1ccccc1 (centres undefined),99.7%
18,O=C(O)/C=C\C(=O)Nc1ccc(OCc2ccccc2)cc1,120%
19,O=C(Nc1ccc(Br)cn1)c1ccc([N+](=O)[O-])o1,108%
20,Cc1ccc(S(=O)(=O)N2CCOCC2)cc1C(=O)OC1CCCCC1=O (centres undefined),97%
21,CC(C)C(=O)OCC(=O)Nc1ccc2c(c1)CCC2,101%
22,Cn1nnc2cc(C(=O)NCCC3=CCCCC3)ccc21,153% (active)

row,SMILES,activation (% of control)
1,COc1ccc(CNC(=O)CN2CCC(n3nnc4cc(F)ccc43)CC2)cc1,88.1%
2,S=C(Nc1cccc(Br)c1)N1CCn2cccc2C1c1cccnc1 (centres undefined),90.5%
3,CC(=O)c1cc(C#N)c(SCC(=O)C(C)(C)C)nc1C,140% (active)
4,CCCN(C(=O)CSc1nnnn1C)c1c(N)n(Cc2ccccc2)c(=O)[nH]c1=O,101%
5,COc1cc(OC)cc(-c2nnc(SCC(=O)Nc3ccc(C(=O)O)cc3)s2)c1,92.8%
6,CCOC(=O)C1(Cc2ccc(Cl)cc2)CCN(C(=O)C2=NNC(=O)CC2)CC1,96.4%
7,Cc1ccc(C(=O)NNC(=O)c2cccs2)cc1,130% (active)
8,COc1cc([C@H](Cc2ccccc2)NC(C)=O)oc(=O)c1,96.8%
9,c1ccc(-c2noc(-c3cccs3)n2)nc1,104%
10,COc1cc(OC)cc(C(=O)N[C@H](C(=O)Nc2nc3ccccc3[nH]2)C(C)C)c1,96.1%
11,O=C(O)Cc1sc(-c2ccc(C(=O)O)cc2)nc1-c1ccccc1,93.7%
12,N/C(=N\OC(=O)CC1CCCCC1)c1ccccc1,116%
13,CC(=O)c1sc(NC(=O)c2ccc(C)cc2)nc1C,161% (active)
14,O=C(NC1=NCCS1)c1ccc(Cl)s1,141% (active)
15,CCOC(=O)c1cc2c(=O)n3ccccc3nc2n(CC(C)C)c1=NC(=O)c1c(-c2c(F)cccc2Cl)noc1C,89.8%
16,O=C(O)c1ccc2c(c1)C(=O)N(c1ccc(/C=C/C(=O)c3ccccc3)cc1)C2=O,99.8%
17,CN(C(=O)COc1ccccc1)c1nnc(-c2ccncc2)s1,107%
18,Cc1nc([N+](=O)[O-])cn1CC(=O)Nc1ccc2c(c1)OCO2,101%
19,O=C(Nc1ccc(-c2nnc(-c3ccccc3)o2)cc1)C1CCCO1 (centres undefined),168% (active)
20,Cc1n[nH]c(=S)n1/N=C/c1ccc(Br)o1,104%
